Laboratory results published in PubChem BioAssay AID1159580 (chemical genetic matrix, 2015).
Among all 5,500 compounds or so, about 2,000 (36%) were called active. About 18% were inconclusive and are not listed. Cut-off read from the data, not from the text of the source: active = normalized growth mostly below about 0.91 (no sharp cut-off); inconclusive = no clear call, values can overlap the other calls; inactive = mostly above about 0.92. The list shows a part of the results.

Test: chemical genetic growth profiling, strain panel (AID 1159580);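 note: tested at 20 µM; growth read once vehicle control cultures reached saturation at 30 °C; 1 = growth at the plate median or of vehicle wells; lower values mean less growth of the strain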
Details: S. cerevisiae deletion strains, growth OD
[1] = locus YAL013W, strain DEP1, hits give low values
[2] = locus YBR229C, strain ROT2, hits give low values
[3] = locus YDL101C, strain DUN1, hits give low values
[4] = locus YDL134C, strain PPH21, hits give low values
[5] = locus YDR150W, strain NUM1, hits give low values
[6] = locus YEL061C, strain CIN8, hits give low values
[7] = locus YGR078C, strain PAC10, hits give low values
[8] = locus YHR030C, strain SLT2, hits give low values
[9] = locus YHR087W, strain rtc3, hits give low values
[10] = locus YJR043C, strain POL32, hits give low values
[11] = locus YJR075W, strain HOC1, hits give low values
[12] = locus YKL190W, strain CNB1, hits give low values
[13] = locus YLR039C, strain RIC1, hits give low values
[14] = locus YLR058C, strain SHM2 (second series), hits give low values
[15] = locus YLR085C, strain ARP6, hits give low values
[16] = locus YLR262C, strain YPT6, hits give low values
[17] = locus YML094W, strain GIM5, hits give low values
[18] = locus YMR219W, strain ESC1, hits give low values
[19] = locus YMR263W, strain SAP30, hits give low values
[20] = locus YNL128W, strain TEP1, hits give low values
[21] = locus YNL153C, strain GIM3, hits give low values
[22] = locus YNL298W, strain CLA4 (second series), hits give low values
[23] = locus YNL322C, strain KRE1, hits give low values
[24] = locus YNR030W, strain Alg12, hits give low values
[25] = locus YOL006C, strain TOP1, hits give low values
[26] = locus YPL055C, strain LGE1, hits give low values
[27] = locus YPL241C, strain CIN2, hits give low values
[28] = locus YPR135W, strain CTF4, hits give low values
[29] = locus YGR229C, strain SMI1, hits give low values
[30] = locus YMR307W, strain GAS1, hits give low values
[31] = locus YAR019C, strain CDC15, hits give low values
[32] = locus YBL105C, strain PKC1, hits give low values
[33] = locus YBR135W, strain CKS1, hits give low values
[34] = locus YBR136W, strain MEC1, hits give low values
[35] = locus YBR160W, strain CDC28, hits give low values
[36] = locus YDL017W, strain CDC7, hits give low values
[37] = locus YDL028C, strain MPS1, hits give low values
[38] = locus YDL108W, strain KIN28, hits give low values
[39] = locus YDL132W, strain cdc53, hits give low values
[40] = locus YDL214C, strain PRR2, hits give low values
[41] = locus YDR052C, strain DBF4, hits give low values
[42] = locus YDR054C, strain cdc34, hits give low values
[43] = locus YDR226W, strain ADK1, hits give low values
[44] = locus YDR477W, strain SNF1, hits give low values
[45] = locus YER123W, strain YCK3, hits give low values
[46] = locus YER133W, strain GLC7, hits give low values
[47] = locus YFL009W, strain cdc4, hits give low values
[48] = locus YFL029C, strain CAK1, hits give low values
[49] = locus YFR003C, strain YPI1, hits give low values
[50] = locus YFR019W, strain FAB1, hits give low values
[51] = locus YFR028C, strain CDC14, hits give low values
[52] = locus YGR040W, strain KSS1, hits give low values
[53] = locus YGR052W, strain FMP48, hits give low values
[54] = locus YGR092W, strain DBF2, hits give low values
[55] = locus YHR079C, strain IRE1, hits give low values
[56] = locus YHR082C, strain KSP1, hits give low values
[57] = locus YHR205W, strain SCH9, hits give low values
[58] = locus YIL147C, strain SLN1, hits give low values
[59] = locus YJL095W, strain BCK1, hits give low values
[60] = locus YJL128C, strain PBS2, hits give low values
[61] = locus YJL157C, strain FAR1, hits give low values
[62] = locus YJR016C, strain ILV3, hits give low values
[63] = locus YJR066W, strain TOR1 (second series), hits give low values
[64] = locus YJR066W, strain TOR1, hits give low values
[65] = locus YKL048C, strain ELM1, hits give low values
[66] = locus YKL067W, strain YNK1, hits give low values
[67] = locus YKL101W, strain HSL1, hits give low values
[68] = locus YKL193C, strain SDS22, hits give low values
[69] = locus YKL203C, strain TOR2, hits give low values
[70] = locus YLR113W, strain HOG1, hits give low values
[71] = locus YLR133W, strain CKI1, hits give low values
[72] = locus YLR403W, strain SFP1, hits give low values
[73] = locus YML070W, strain DAK1, hits give low values
[74] = locus YMR001C, strain CDC5, hits give low values
[75] = locus YMR205C, strain PFK2 (second series), hits give low values
[76] = locus YMR277W, strain FCP1, hits give low values
[77] = locus YNL006W, strain LST8, hits give low values
[78] = locus YNL020C, strain ARK1, hits give low values
[79] = locus YNL161W, strain CBK1, hits give low values
[80] = locus YNL183C, strain NPR1, hits give low values
[81] = locus YNL207W, strain RIO2, hits give low values
[82] = locus YNL222W, strain SSU72, hits give low values
[83] = locus YNL307C, strain MCK1 (second series), hits give low values
[84] = locus YOL078W, strain AVO1, hits give low values
[85] = locus YOL136C, strain PFK27, hits give low values
[86] = locus YOR061W, strain CKA2, hits give low values
[87] = locus YOR119C, strain RIO1, hits give low values
[88] = locus YOR231W, strain MKK1, hits give low values
[89] = locus YOR329C, strain SCD5, hits give low values
[90] = locus YPL031C, strain PHO85, hits give low values
[91] = locus YPL153C, strain RAD53, hits give low values
[92] = locus YPL204W, strain HRR25, hits give low values
[93] = locus YPL209C, strain IPL1, hits give low values
[94] = locus YPL256C, strain CLN2, hits give low values
[95] = locus YPR025C, strain CCL1, hits give low values
[96] = locus YPR106W, strain ISR1, hits give low values
[97] = locus YPR111W, strain DBF20, hits give low values
[98] = strain NNK1, hits give low values
[99] = strain TSCII, hits give low values

Measured: normalized growth

O=c1nc(-c2ccccc2)nc(-c2ccccc2)[nH]1
inactive: [1] 0.985 | [2] 1 | locus YCL061C, strain MRC1, hits give low values 0.999 | [3] 1.03 | [4] 0.955 | [5] 0.993 | [6] 0.97 | [7] 1 | [8] 0.972 | [9] 0.987 | [10] 0.986 | [11] 1 | [12] 0.96 | [13] 0.922 | [14] 0.993 | [15] 0.951 | [16] 0.902 | [17] 1.08 | [18] 1 | [19] 1.01 | [20] 0.968 | [21] 1.01 | [22] 0.944 | [23] 0.984 | [24] 0.989 | [25] 0.932 | [26] 1.01 | [27] 1.03 | [28] 0.991

S=c1nc(-c2ccccc2)[nH][nH]1
inactive: [1] 0.997 | [2] 1.01 | [3] 1.02 | [4] 0.979 | [5] 1.01 | [6] 0.992 | [7] 0.988 | [29] 0.994 | [8] 1.06 | [9] 1.01 | [10] 0.99 | [11] 0.982 | [12] 0.982 | [13] 1.02 | [14] 0.999 | [15] 1.03 | [16] 0.991 | [17] 1.11 | [18] 0.999 | [19] 0.998 | [30] 1.08 | [20] 0.985 | [21] 0.998 | [22] 0.992 | [23] 1 | [24] 1.01 | [25] 1.06 | [26] 1.03 | [27] 1.01 | [28] 1.02

CSc1nc(Sc2n[nH]c(-c3ccccc3)n2)cc(Sc2n[nH]c(-c3ccccc3)n2)n1
inactive: [31] 1.01 | [32] 0.99 | [33] 0.999 | [34] 1 | [35] 1 | [36] 0.995 | [37] 1.03 | [3] 0.991 | [38] 1.01 | [39] 0.995 | [40] 1.01 | [41] 0.995 | [42] 0.984 | [43] 1.01 | [44] 1.01 | [45] 1.03 | [46] 1 | [47] 1 | [48] 1.02 | [49] 0.99 | [50] 1 | [51] 1.01 | [52] 1.02 | [53] 1 | [54] 1.01 | [8] 1.13 | [55] 0.928 | [56] 1.22 | [57] 1 | [58] 1.01 | [59] 0.875 | [60] 0.978 | [61] 1.02 | [62] 1.01 | [63] 1.01 | [64] 1.2 | [65] 1.01 | [66] 1.01 | [67] 1.01 | [68] 1.02 | [69] 1.09 | [71] 1.01 | [72] 1.03 | [73] 1.01 | [74] 1.01 | [75] 1.02 | [76] 1.02 | [77] 1 | [78] 1.01 | [79] 1 | [80] 0.929 | [81] 1.01 | [82] 1.01 | [83] 1.01 | [84] 1.02 | [85] 1.03 | [86] 1.02 | [87] 1.05 | [88] 0.913 | [89] 1 | [90] 1.02 | [91] 1.01 | [92] 1.01 | [93] 0.998 | [94] 0.89 | [95] 1.01 | [96] 1 | [97] 1 | [98] 1.01 | [99] 1.01
active: [70] 0.855

CCOC(=O)C(NC(C)=O)(Nc1ccc(F)c(Cl)c1)C(F)(F)F (centres undefined)
inactive: [31] 0.992 | [32] 0.995 | [33] 0.983 | [34] 0.997 | [35] 0.991 | [36] 0.992 | [37] 0.995 | [3] 0.982 | [38] 0.997 | [39] 0.991 | [40] 1.01 | [41] 0.99 | [42] 0.997 | [43] 0.985 | [44] 1 | [45] 0.933 | [46] 0.994 | [47] 0.991 | [48] 0.994 | [49] 0.992 | [50] 0.973 | [51] 0.979 | [52] 0.988 | [53] 1.14 | [54] 0.97 | [55] 1.15 | [56] 1.14 | [57] 1.01 | [58] 0.99 | [59] 1.14 | [60] 0.963 | [61] 1.01 | [62] 0.998 | [63] 0.997 | [64] 1.18 | [65] 0.998 | [66] 1 | [67] 1.01 | [68] 0.979 | [69] 1.07 | [70] 1.11 | [71] 1.01 | [72] 1.01 | [73] 0.997 | [74] 0.984 | [75] 0.992 | [76] 0.988 | [77] 0.988 | [78] 1.01 | [79] 0.986 | [80] 1.16 | [81] 1 | [82] 0.989 | [83] 1.01 | [84] 0.981 | [85] 0.999 | [86] 1 | [87] 1 | [88] 1.11 | [89] 0.991 | [90] 1 | [91] 0.993 | [92] 0.996 | [93] 0.988 | [94] 1.12 | [95] 0.986 | [96] 0.99 | [97] 0.997 | [98] 1.01 | [99] 0.986
active: [8] 1.19 [resistant]

CCOC(=N)c1ccc(F)c(Cl)c1
inactive: [1] 1.01 | [2] 0.995 | [3] 0.992 | [4] 1.02 | [5] 1.01 | [6] 1.01 | [7] 1.02 | [29] 1.02 | [8] 1.02 | [9] 0.995 | [10] 1.02 | [11] 1.01 | [13] 1.07 | [14] 1.01 | [15] 1.02 | [16] 1.06 | [17] 0.981 | [18] 1.02 | [19] 1.06 | [30] 1.07 | [21] 0.999 | [22] 1.06 | [23] 1.01 | [24] 1.01 | [25] 1.06 | [26] 1.02 | [27] 0.923 | [28] 1.05
